Experiment [1] is described as follows: NCI Yeast Anticancer Drug Screen. Data for the rad50 strain (AID 155).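 Further: 0% = growth of vehicle-only cultures of the same strain.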 The conditions noted are these: S. cerevisiae rad50 strain growth inhibition, active compounds read high. The essentials: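 A DNA repair-deficient yeast mutant serves as the test organism; compound-induced growth inhibition is calculated against vehicle-treated cells.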
Experiment [2] is described as follows: NCI Yeast Anticancer Drug Screen. Data for the mec2-1 strain (AID 157). The conditions noted are these: S. cerevisiae mec2-1 strain, active compounds read high. The method, boiled down: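 Readout is yeast growth inhibition, normalised to vehicle-treated controls, in the mec2-1 strain exposed to compound.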
A short description of experiment [3]: NCI Yeast Anticancer Drug Screen. Data for the sgs1 mgt1 strain (AID 161).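 Further: 0% = growth of cultures given vehicle only.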 Particulars: S. cerevisiae sgs1 mgt1 strain, active compounds read high. The essentials: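 Compounds are added to genetically altered yeast, and growth is compared with cultures given vehicle alone to give percent inhibition.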
Experiment [4] can be described thus: NCI Yeast Anticancer Drug Screen. Data for the cln2 rad14 strain (AID 165).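 Further: 0% = growth equal to vehicle treated cultures.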 Particulars: S. cerevisiae cln2 rad14 strain, active compounds read high. The essentials: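 Relative to vehicle controls, growth inhibition of compound-treated cln2 rad14 yeast was recorded.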
Experiment [5] can be described thus: NCI Yeast Anticancer Drug Screen. Data for the bub3 strain (AID 167). The conditions noted are these: S. cerevisiae bub3 mutant strain, active compounds read high. The method, boiled down:
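Inhibition values come from growth of compound-treated mutant yeast normalised to vehicle-treated controls.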

Experiment [6] in a line: NCI Yeast Anticancer Drug Screen. Data for the mlh1 rad18 strain (AID 175). The conditions noted are these: S. cerevisiae mlh1 rad18 strain growth inhibition, active compounds read high. The method, boiled down: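 Test agents were incubated with a yeast strain of defined genotype (DNA damage repair defect). Inhibition of growth was derived by comparison with vehicle-exposed cultures.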

The mark [7] stands for this setting: at 5.0 µM (retest, dose inferred, filed as 0.5).
Setting [8] is: at 50.0 µM (retest, dose inferred, filed as 5.0).

This is an account of results in PubChem BioAssay (NCI).

About 79,000 compounds went through this panel and 15% of them were active in at least one assay; those are over-represented in the sample as a whole. Unmarked numbers belong to inactive results. Active and inactive are the calls of the source. No stated cut-off is given here; in the data, active means growth inhibition above about 70%; inactive means the rest.

With `CC(C)C(=O)CP(=O)(O)O`, the growth inhibition is -10% in experiment [1] (setting [7]); 6% in experiment [1] (setting [8]); -18.1% in experiment [1] (at 50.0 µM); 8% in experiment [2] (setting [7]); -2% in experiment [2] (setting [8]); -22.6% in experiment [2] (at 50.0 µM). Moreover, the growth inhibition in experiment [3] (setting [7]) was -9%; in experiment [3] (setting [8]), -4%; in experiment [3] (at 50.0 µM), -30.5%; in experiment [4] (setting [7]), -31%; in experiment [4] (setting [8]), -13%; in experiment [4] (at 50.0 µM) it was 70.2% (active). Moreover, the growth inhibition in experiment [5] (setting [7]) is 7%; in experiment [5] (setting [8]), 4%; in experiment [5] (at 50.0 µM) it was -21.6%; in experiment [6] (setting [7]) it was 7%; in experiment [6] (setting [8]), 9%; in experiment [6] (at 50.0 µM), -7.2%.

As for `[C-]#[O+].[C-]#[O+].[C-]#[O+].[Cl-].[Ru+2].c1ccc([PH+](CC[PH+](c2ccccc2)c2ccccc2)CC[PH+](c2ccccc2)c2ccccc2)cc1`, the growth inhibition in experiment [1] (setting [7]) was 50%; in experiment [1] (setting [8]), 98% (active); in experiment [1] (at 50.0 µM) it was 91% (active); in experiment [2] (setting [7]), 45%; in experiment [2] (setting [8]) it was 99% (active); in experiment [2] (at 50.0 µM), 92.8% (active). Further, the growth inhibition was 55% in experiment [3] (setting [7]); 99% (active) in experiment [3] (setting [8]); 93.1% (active) in experiment [3] (at 50.0 µM); 36% in experiment [4] (setting [7]); 97% (active) in experiment [4] (setting [8]); 92.2% (active) in experiment [4] (at 50.0 µM). In addition, the growth inhibition is 50% in experiment [5] (setting [7]); 98% (active) in experiment [5] (setting [8]); 92.4% (active) in experiment [5] (at 50.0 µM); 56% in experiment [6] (setting [7]); 97% (active) in experiment [6] (setting [8]); 91.1% (active) in experiment [6] (at 50.0 µM).

On to `CCc1ccc([O-])c(C=NCCCN(C)CCCN=Cc2cc(C)ccc2[O-])c1.[Co+3].[N-]=[N+]=[N-]`, for which the growth inhibition in experiment [1] (setting [7]) was -10%; in experiment [1] (setting [8]) it was 7%; in experiment [1] (at 50.0 µM), 22.1%; in experiment [2] (setting [7]) it was -8%; in experiment [2] (setting [8]), 15%; in experiment [2] (at 50.0 µM), -12.9%. The growth inhibition is -4% in experiment [3] (setting [7]); 6% in experiment [3] (setting [8]); 50.5% in experiment [3] (at 50.0 µM); -20% in experiment [4] (setting [7]); 0% in experiment [4] (setting [8]); -34.5% in experiment [4] (at 50.0 µM). Moreover, the growth inhibition in experiment [5] (setting [7]) was 1%; in experiment [5] (setting [8]) it was 8%; in experiment [5] (at 50.0 µM) it was -11.2%; in experiment [6] (setting [7]), -4%; in experiment [6] (setting [8]), -7%; in experiment [6] (at 50.0 µM), 0.85%.

On to `CC1CCOC(=O)/C=C/C=C/C(=O)OC2CC3OC4C5OC5(C)C(O)CC4(COC(=O)C1O)C2(C)C31CO1` (centres undefined), for which the growth inhibition was 16% in experiment [1] (setting [7]); 95% (active) in experiment [1] (setting [8]); 90.3% (active) in experiment [1] (at 50.0 µM); 27% in experiment [2] (setting [7]); 90% (active) in experiment [2] (setting [8]); 92% (active) in experiment [2] (at 50.0 µM). The growth inhibition in experiment [3] (setting [7]) was 21%; in experiment [3] (setting [8]), 95% (active); in experiment [3] (at 50.0 µM) it was 91.5% (active); in experiment [4] (setting [7]), 42%; in experiment [4] (setting [8]), 97% (active); in experiment [4] (at 50.0 µM), 89.5% (active). The growth inhibition in experiment [5] (setting [7]) was 18%; in experiment [5] (setting [8]), 95% (active); in experiment [5] (at 50.0 µM), 89.2% (active); in experiment [6] (setting [7]), 17%; in experiment [6] (setting [8]), 94% (active); in experiment [6] (at 50.0 µM), 89.4% (active).

`COC(=O)C(C)(C)[n+]1c(C)cc(C)cc1C`: the growth inhibition in experiment [1] (setting [7]) is -13%; in experiment [1] (setting [8]), -6%; in experiment [1] (at 50.0 µM) it was -5.45%; in experiment [2] (setting [7]), -5%; in experiment [2] (setting [8]), -35%; in experiment [2] (at 50.0 µM), -3%. Also, the growth inhibition in experiment [3] (setting [7]) is -17%; in experiment [3] (setting [8]), -14%; in experiment [3] (at 50.0 µM) it was -3.1%; in experiment [4] (setting [7]), -10%; in experiment [4] (setting [8]), -8%; in experiment [4] (at 50.0 µM) it was -7.1%. For the same compound, the growth inhibition in experiment [5] (setting [7]) is 1%; in experiment [5] (setting [8]), 8%; in experiment [5] (at 50.0 µM), -6.5%; in experiment [6] (setting [7]), -1%; in experiment [6] (setting [8]), 5%; in experiment [6] (at 50.0 µM) it was 5.9%.

`CC1(C)CCC(C)(C)c2cc(Cl)c(O)cc21`: the growth inhibition in experiment [1] (setting [7]) was 4%; in experiment [1] (setting [8]), 1%; in experiment [1] (at 50.0 µM), 97.8% (active); in experiment [2] (setting [7]) it was 4%; in experiment [2] (setting [8]), 2%; in experiment [2] (at 50.0 µM) it was 99.2% (active). The growth inhibition in experiment [3] (setting [7]) is 4%; in experiment [3] (setting [8]) it was 2%; in experiment [3] (at 50.0 µM), 52.5%; in experiment [4] (setting [7]), 5%; in experiment [4] (setting [8]) it was 4%; in experiment [4] (at 50.0 µM), 96.6% (active). Further, the growth inhibition in experiment [5] (setting [7]) is 3%; in experiment [5] (setting [8]), 9%; in experiment [5] (at 50.0 µM), 98.8% (active); in experiment [6] (setting [7]) it was -1%; in experiment [6] (setting [8]), -4%; in experiment [6] (at 50.0 µM), 97.2% (active).

Turning to `CC(C)(C)C(Br)C(=O)NC(N)=O` (centres undefined), the growth inhibition in experiment [1] (setting [7]) is 1%; in experiment [1] (setting [8]), -6%; in experiment [1] (at 50.0 µM), -8%; in experiment [2] (setting [7]), -4%; in experiment [2] (setting [8]), 3%; in experiment [2] (at 50.0 µM) it was -0.45%. The growth inhibition in experiment [3] (setting [7]) was 12%; in experiment [3] (setting [8]), -7%; in experiment [3] (at 50.0 µM) it was -19.4%; in experiment [4] (setting [7]), -6%; in experiment [4] (setting [8]), 2%; in experiment [4] (at 50.0 µM), 82.2% (active). In addition, the growth inhibition in experiment [5] (setting [7]) is -3%; in experiment [5] (setting [8]) it was -3%; in experiment [5] (at 50.0 µM), -12%; in experiment [6] (setting [7]), -2%; in experiment [6] (setting [8]) it was -8%; in experiment [6] (at 50.0 µM), 16.3%.

Consider `Cc1nc2c(Br)cc(Br)cc2c(=O)n1-c1ccccc1N`, for which the growth inhibition in experiment [1] (setting [7]) was 19%; in experiment [1] (setting [8]), 22%; in experiment [1] (at 50.0 µM) it was 63%; in experiment [2] (setting [7]), 15%; in experiment [2] (setting [8]) it was 17%; in experiment [2] (at 50.0 µM), 9.45%. Besides, the growth inhibition in experiment [3] (setting [7]) is 13%; in experiment [3] (setting [8]), 24%; in experiment [3] (at 50.0 µM) it was 63.8%; in experiment [4] (setting [7]) it was 18%; in experiment [4] (setting [8]) it was 37%; in experiment [4] (at 50.0 µM), 19.4%. In addition, the growth inhibition in experiment [5] (setting [7]) is 3%; in experiment [5] (setting [8]) it was 4%; in experiment [5] (at 50.0 µM), 70.2% (active); in experiment [6] (setting [7]), 37%; in experiment [6] (setting [8]), 34%; in experiment [6] (at 50.0 µM), 46.2%.
